In paper PMC5540273 (PLoS ONE, 2017):

What was measured:
Conditions in all cases: concentration: 1 μM, replicates: in singlicate; n = 1
[1] = system: PRKD3
[2] = system: PRKG1
[3] = system: PRKG2
[4] = system: T1, PRKR
T1 construct: gene EIF2AK2

[5] = system: PRKX
[6] = system: PRP4
[7] = system: T2, PYK2
T2 construct: gene PTK2B

[8] = system: QSK
[9] = system: RAF1
[10] = system: RET
[11] = system: RIOK1
[12] = system: RIOK2
[13] = system: RIOK3
[14] = system: RIPK1
[15] = system: RIPK2
[16] = system: RIPK4
[17] = system: RIPK5
[18] = system: ROCK1
[19] = system: ROCK2
[20] = system: ROS1
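Note: KINOMEscan kinase panel screen.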

Structure (SMILES)	%Inh [1] [%]	%Inh [2] [%]	%Inh [3] [%]	%Inh [4] [%]	%Inh [5] [%]	%Inh [6] [%]	%Inh [7] [%]	%Inh [8] [%]	%Inh [9] [%]	%Inh [10] [%]	%Inh [11] [%]	%Inh [12] [%]	%Inh [13] [%]	%Inh [14] [%]	%Inh [15] [%]	%Inh [16] [%]	%Inh [17] [%]	%Inh [18] [%]	%Inh [19] [%]	%Inh [20] [%]
CCc1ccc(-c2ccc3c(c2)-c2c(cnn2C)S(=O)(=O)N3C)cc1	0	0	0	6	16	10	0	0	19	5	0	12	0	0	0	9	26	0	0	3
Cl.c1ccc(-c2ccc3c(Nc4ccc5[nH]ncc5c4)ccnc3c2)nc1 [GW440137]	17	0	0	0	19	66	2	6	15	76	32	11	32	6	75	23	4	10	35	0
Cc1ccc(C)c(NC(=O)NC2CCN(c3ccnc(Nc4ccc(F)cc4)n3)C2)c1 (centres unmarked) [GSK1379720]	0	0	0	0	4	51	19	13	14	0	23	0	0	0	0	6	0	0	29	0
Cn1cc(-c2ccc3c(c2)CCN3C(=O)Cc2cccc(Cl)c2)c2c(N)ncnc21 [GSK2606590]	9	14	0	14	21	2	4	23	1	27	6	19	12	100	15	0	58	0	40	31
Nc1ncnc2c1nc(-c1ccccc1)n2-c1ccccc1 [SKF-97293]	22	7	0	27	3	15	8	26	0	17	0	1	6	3	7	27	36	56	43	15
CC(=O)Nc1nc2cnc(Nc3cc(NC(=O)c4cccc(C5(C#N)CC5)c4Cl)ccc3C)nc2s1	0	0	0	0	19	6	20	0	99.2	99.6	15	5	3	2	0	0	15	5	0	0
FC(F)(F)c1ccc(/C=C/c2cncnc2Nc2ccc3[nH]c(Cc4ccccc4)nc3c2)cc1 [GW709199]	0	0	6	2	0	0	30	0	46	8	33	0	2	11	11	0	0	0	0	0
c1ccc(Oc2ccc(Nc3ccnc4cc(-c5ccc(CNCCN6CCOCC6)o5)ccc34)cc2)nc1 [GW567145]	23	1	2	0	0	36	0	17	2	5	0	0	0	0	93.5	0	1	4	40	0
CC(C)c1nc(-c2cccc(NS(=O)(=O)c3c(F)cccc3F)c2F)c(-c2ccnc(Nc3ccc(N4CCOCC4)nc3)n2)s1 [GSK2008607]	100	0	0	29	0	0	3	90.5	100	99.7	22	0	17	0	96.3	15	92.6	0	0	35
COc1cc(Nc2ncc3c(C)nc(-c4cc5ccccc5[nH]4)n3n2)cc(OC)c1OC [GW869516]	0	0	0	35	0	0	36	0	18	45	35	0	23	26	6	0	0	0	0	0
CN(C)Cc1ccc(-c2ccc3c(Nc4ccc(Oc5ccccn5)cc4)ccnc3c2)o1 [GW567148]	0	0	0	0	22	4	0	0	0	1	8	4	0	0	95.3	0	0	6	11	0
c1ccc(-c2n[nH]cc2Nc2ccnc3ccccc23)nc1 [GW694077]	100	5	0	16	0	89	0	0	7	0	99.2	86	100	0	11	96.4	85	98.2	97.8	9
O=C(Nc1cccc(-c2nn3ccccc3c2-c2ccnc(Nc3cccc(F)c3)n2)c1)c1c(F)ccc(F)c1Cl [GSK357952]	39	1	1	0	22	8	0	5	79	84	24	51	16	0	35	0	0	3	18	18
O=c1[nH]cc(-c2ccc(N3CCOCC3)cc2)c2sc(-c3cn[nH]c3)cc12 [GSK2276055]	4	0	10	34	10	0	0	11	0	3	37	76	25	18	0	12	10	0	0	0
O=C(Nc1n[nH]c2nc(-c3ccc(O)cc3)ccc12)C1CC1 [SB-710363]	0	19	10	0	0	0	26	17	13	0	47	0	46	2	0	39	0	0	0	0
O=C(Nc1n[nH]c2cc(-c3ccoc3)ccc12)C1CC1 [SB-738481]	0	0	14	0	0	0	9	11	0	0	68	5	0	28	0	17	3	0	0	9
COc1cc2c(cc1OCCN1CCNCC1)ncc1c3ccc(C#N)cc3[nH]c21	0	0	7	9	34	38	0	52	29	35	82	12	93.9	0	16	41	28	99.2	99.7	0
C[C@@H](Oc1cc(-n2cnc3cc(-c4ccnc(NCCS(C)(=O)=O)c4)ccc32)sc1C(N)=O)c1ccccc1Cl [GSK907232]	0	10	0	0	0	60	24	14	18	51	90.6	22	76	45	14	14	5	0	0	13
Cl.Cl.NCC(C(=O)Nc1cc(Br)c(-c2ccnc3[nH]ccc23)s1)c1ccccc1 (centres unmarked) [GSK1269851]	41	94.6	86	0	88	83	2	15	0	32	95.7	19	67	0	0	27	0	99.1	91.8	12
O=C(Nc1ccccc1F)NC1CCN(c2ccnc(Nc3ccc(F)cc3)n2)CC1 [GSK1379800]	0	15	0	0	7	45	0	1	16	4	58	0	43	26	0	16	0	10	31	0

Structure (SMILES)	%Inh [1] [%]	%Inh [2] [%]	%Inh [3] [%]	%Inh [4] [%]	%Inh [5] [%]	%Inh [6] [%]	%Inh [7] [%]	%Inh [8] [%]	%Inh [9] [%]	%Inh [10] [%]	%Inh [11] [%]	%Inh [12] [%]	%Inh [13] [%]	%Inh [14] [%]	%Inh [15] [%]	%Inh [16] [%]	%Inh [17] [%]	%Inh [18] [%]	%Inh [19] [%]	%Inh [20] [%]
COC(=O)Nc1nc2ccc(Oc3ccc(NC(=O)Nc4cc(C(F)(F)F)ccc4F)cc3)cc2n1C.Cl [GW692089]	5	14	5	0	0	58	0	0	85	99.5	0	0	0	39	29	0	0	34	39	28
C[C@@H]1CC[C@@H](C(=O)Nc2ccccc2)CN1c1cc(-c2ccc3c(N)n[nH]c3c2)nc(N)n1 [GSK2286062]	0	0	0	2	5	13	3	3	2	6	48	52	20	31	0	0	0	14	35	14
c1ccc(-c2cnc3nccnn23)cc1 [AH20685]	0	14	0	0	6	6	0	0	7	0	0	0	0	0	0	0	0	0	0	0
NCCCC(NC(=O)c1cc(Br)c(-c2ccnc3[nH]ccc23)s1)c1ccccc1.O=C(O)C(F)(F)F.O=C(O)C(F)(F)F (centres unmarked) [GSK1287544]	53	97.8	98	0	92.5	0	0	0	0	54	91.8	66	76	53	0	6	1	99.4	92.8	10
Cn1cc(-c2[nH]c3cc(NC(=O)[C@H](N)C4CCCCC4)cc4c3c2C=NNC4=O)cn1	0	56	96.2	67	89	68	3	95.8	0	100	93.7	21	88	0	2	87	25	85	91.8	37
CSc1cccc2c(-c3ccncn3)c(-c3ccc(F)cc3)nn12 [GW514786]	100	17	0	0	16	19	0	14	4	29	45	0	21	0	43	0	19	13	19	0
Nc1ncc(-c2ccc3nccc(-c4ccncc4)c3c2)cc1S(=O)(=O)N1CCOCC1 [GSK1627798]	0	0	0	14	11	3	21	0	0	0	30	39	17	0	1	4	0	0	0	15
COc1cccc(NC(=O)NC2CCN(c3ccnc(Nc4cc(OC)c(OC)c(OC)c4)n3)C2)c1 (centres unmarked) [GSK1379763]	0	0	0	6	28	26	4	0	7	16	85	0	82	6	29	49	0	4	9	23
COC(=O)Nc1nc2cc(Oc3ccc(NC(=O)Nc4cc(C(F)(F)F)ccc4F)cn3)ccc2[nH]1.Cl.Cl [GW681170]	13	9	22	0	0	22	16	0	90.3	99.9	0	0	14	41	58	0	0	51	46	27
Cn1cc(-c2ccc3c(c2)CCN3C(=O)Cc2cccc(F)c2)c2c(N)ncnc21 [GSK2603358]	2	0	4	1	14	44	0	8	9	47	7	0	0	99.7	34	5	62	9	64	21
COc1cccc(C(=O)Nc2cccc(Oc3ccc4nc(NC(=O)C5CC5)cn4n3)c2)c1	15	0	21	0	2	0	9	0	96.8	100	55	0	39	20	50	0	0	0	0	0
COc1ccc(Nc2nccc(N3CCC(NC(=O)Nc4cccc(OC)c4)C3)n2)cc1 (centres unmarked) [GSK1379742]	0	0	0	0	15	12	5	6	3	7	34	4	25	0	0	0	0	0	2	13
Cc1ccc(C(=O)Nc2ccc(Nc3ccnc4cc(-c5nccs5)ccc34)cc2O)cc1.Cl [GW494702]	0	0	0	0	11	46	0	0	19	59	27	7	0	0	49	13	0	18	12	0
COc1ccc(Nc2nccc(NCCNC(=O)c3cc4ccccc4s3)n2)cc1 [GSK1379896]	0	0	0	0	16	17	0	2	9	25	19	0	0	0	12	0	7	13	28	9
CCS(=O)(=O)c1ccc(OC)c(Nc2nccc(-c3c(-c4cccc(NC(=O)c5c(F)cccc5F)c4)nn4ncccc34)n2)c1 [GSK326180]	12	6	3	0	18	20	12	7	93.2	20	30	0	56	0	83	27	10	2	18	0
COc1cc(Nc2nccc(-c3c(-c4cccc(NC(=O)c5c(F)cccc5F)c4)nn4ncccc34)n2)cc(OC)c1OC [GSK327238]	0	24	15	22	0	0	72	17	97.2	99.7	20	5	24	16	99.4	4	0	12	14	75
COc1cc(Nc2nccc(N3CCC(NC(=O)Nc4cccc(C(C)=O)c4)C3)n2)cc(OC)c1OC (centres unmarked) [GSK1379753]	0	0	0	0	37	14	0	0	14	0	73	0	65	9	22	48	0	25	7	30
COc1cccc(C2=C(Nc3ccc(Cl)c(C(=O)O)c3)C(=O)NC2=O)c1 [SB-390769]	0	0	41	9	0	31	0	100	14	11	0	0	5	0	21	7	100	28	12	0
CN1CCN(CCCNc2nccc(-c3c(-c4ccc(F)cc4)nn4cc(C(F)(F)F)ccc34)n2)CC1 [GW621581]	62	10	0	0	13	25	0	0	8	0	28	4	0	0	52	0	0	0	26	0
Cc1ccc(C(=O)N2CC[C@@H](O)C2)cc1-n1c(C)cc(OCc2ccc(F)cc2F)c(Br)c1=O	7	6	0	0	0	20	2	0	25	10	12	0	29	0	46	0	0	0	0	0
